Screening results as filed in PubChem BioAssay.
Sm TGR inh: blocks Schistosoma mansoni thioredoxin glutathione reductase | Q962Y6 | purified TGR, DTNB reduction, TNB absorbance 405 nm | Potency, µM (series often up to 114 µM), usual class: inhibitors | 360,000 compounds, 3% hits | AID 485364; also: nearly all actives have a fitted effect of over 60% in size
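First, TGR (20 nM dispensed) and NADPH were mixed with compound. Second, a 15 min room-temperature incubation followed. Third, further NADPH and then DTNB were added to start the reaction. Finally, TNB absorbance was monitored kinetically.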
Lassa entry inh: blocks Lassa virus binding to or entry into cells; Lassa virus pseudotype entry inhibition, cell reporter; Potency, µM (highest dose often 37.9 µM), most hits filed as inhibitors; 300,000 compounds, 1.2% hits; AID 540256; calls by dose curve; tested in HEK293 cells; also: nearly all actives have a fitted effect of over 50% in size
FMDV inh: foot and mouth disease virus antiviral activity | FMDV antiviral cell-based qHTS | Potency, µM (doses to about 57.9 µM), actives largely listed as inhibitors | 410,000 compounds, 1.2% hits; calls by dose curve; tested in HEK293T cells; also: read-out not given here; nearly all actives have a fitted effect of over 45% in size
RE007 growth inh: less growth of the S. pombe RE007 Vpr strain | Potency, µM (titrated, usually from 92.2 µM), actives largely listed as inhibitors | 360,000 compounds, 0.21% hits | AID 651644 | S. pombe RE007 Vpr strain, BacTiter-Glo ATP luminescence, 24 h; active = well fitted falling curve with a large enough effect; inconclusive = small, poorly fitted or top-dose-only effect; inactive = no such curve, though single readings can be large or run the other way; also: nearly all actives have a fitted effect of over 50% in size
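Fission yeast RE007 carrying one integrated HIV-1 vpr copy, seeded at OD 0.01 in PMG+AL medium with 23 nL pinned compound. Grown 24 h at 30 degrees; viability read by BacTiter-Glo luminescence after 5 min.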
HCV inh: HCV inhibition; Huh7.5.1 HCVcc-Cre infection, luciferase reporter, 44 h; Potency, µM (titrated, usually from 41.8 µM), usual class: inhibitors; 340,000 compounds, 3.4% hits
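A cell-based infection assay in which seeded cells (1,000 per well) receive test compound after 4 h, are inoculated with HCVcc-Cre at approximately 0.5 moi, and are incubated 44 h before luminescence detection.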
MARV entry inh: blocks Marburg virus binding to or entry into cells | Marburg virus pseudotyped entry inhibition, cell reporter | 300,000 compounds, 1.8% hits | Potency, µM (series often up to 37.8 µM), hits mostly inhibitors; calls by dose curve; tested in HEK293 cells
A number is an active result; 0 = inactive; ? = inconclusive; - = no result shown; ! = not active in a repeat; [ ] = dose if it differs, or a comment. In the library only some 7.2% were active in any assay of this set; here they are far more common. Unless noted, calls follow the shape of the dose curve; as a rule, active = well fitted curve in the direction sought with a large enough effect; inconclusive = small, poorly fitted or top-dose-only effect, or another doubt; inactive = no such curve, though single readings can be large; an effect the other way counts as inactive or inconclusive.

SMILES	Sm TGR inh	Lassa entry inh	FMDV inh	RE007 growth inh	HCV inh	MARV entry inh
Cc1ccc(NC(=O)COC(=O)c2ccc3c(c2)NC(=O)C2CCCN32)cc1 (configuration not stated)	0	0	0	0	10µM	0
Cc1cc(S(=O)(=O)Nc2nc(CN3CCOCC3)nc3sc4c(c23)CCC4)cc(C)c1C	0	0	0	0	0	0
CN(Cc1ccc(OC(F)F)cc1)C(=O)c1ccc(S(=O)(=O)N(C)c2ccccc2)cc1	0	-	?	0	?	-
CN1C(=O)NC(c2ccccc2)C2=C1CN(Cc1ccco1)C2=O (configuration not stated)	35.5µM	-	0	0	0	-
Cc1nc2ccn(Cc3cccnc3)c(=O)c2cc1C(=O)NCc1ccccc1	0	0	0	-	-	-
O=C(NCc1nnc2n1CCN(Cc1cc3c(cc1Cl)OCO3)CC2)C1CCOC1 (configuration not stated)	-	-	0	-	-	-
Cc1oc(C)c2c(=O)ccc3c(c12)OC(N)=C(C#N)C3c1ccc(F)cc1 (configuration not stated)	17.8µM	0	0	0	0	0
O=C(Nc1ccc(C(=O)N2CCOCC2)cc1)c1cc(-c2cccnc2)nc2ccc(Cl)cc12	0	?	?	0	7.9µM	0
CCc1c2c(nc3ccc(OC(=O)N4CCC(N5CCCCC5)CC4)cc13)-c1cc3c(c(=O)n1C2)COC(=O)C3(O)CC (configuration not stated)	-	-	0	-	-	-
Cn1ncc2c(N3CCN(c4ccc(F)cc4)CC3)ncnc21	0	0	?	-	-	-
CN(C)C(=O)c1ccc(-c2nc(NCc3cccnc3)c3ccccc3n2)cc1	-	-	0	-	-	-
CCOc1ccc(Br)cc1CNCCN1CCOCC1	0	0	0	0	0	?
C=CCn1c(C)cc(C(=O)COC(=O)c2ccc(N)c([N+](=O)[O-])c2)c1C	0	?	0	0	?	?
O=[N+]([O-])c1cccc(-c2nc3ccc([N+](=O)[O-])cc3[nH]2)c1	0	0	0	0	14µM	?
CC1CCN(CC(O)COCCC23CC4CC(CC(C4)C2)C3)CC1 (configuration not stated)	0	?	-	0	35.5µM	6.51µM
COC(=O)c1ccc(NC(=O)CCc2c(C)nc3c(c(C)nn3C(C)(C)C)c2C)cc1	0	0	0	-	-	0
Cc1cc(=O)n(Cc2ccccc2Cl)c2c1c(C)nn2-c1ccccc1	0	0	0	-	-	-
O=C(c1ccc(Cl)c(Cl)c1)N1CCC(=O)N([C@H](COCc2cccc(C(F)(F)F)c2)Cc2ccccc2)CC1	-	-	0	0	-	-
CCCN1Cc2cccc(C(=O)Nc3cc(Cl)ccc3C)c2C1=O	0	0	0	-	-	0
COc1ccc(S(=O)(=O)N2CCCCC2)cc1NC(=O)c1ccco1	0	0	0	0	0	0
Cc1ccc(S(=O)(=O)Nc2cccc(-c3cn4ccsc4n3)c2)cc1	0	4.5µM	0	0	?	?
CCOC(=O)/C=C1\CN(Cc2cc(OC)c(OC)c(OC)c2)S(=O)(=O)c2ccc(C(F)(F)F)cc21	28µM	-	?	0	?	-
Cn1c(NN=O)nc2ccccc21	0	?	0	0	?	?
CC1(C)CCN2CCC(C)(C)c3c(O)ccc1c32	2.82µM	-	?	0	0	-
O=[N+]([O-])/C(C(Cl)=C(Cl)Cl)=C(\Sc1ccccc1)N1CCCCC1	13µM	-	0	0	0	-
SMILES	Sm TGR inh	Lassa entry inh	FMDV inh	RE007 growth inh	HCV inh	MARV entry inh
OCCC1CN(Cc2c(O)ccc3ccccc23)CCN1CCc1ccccc1 (configuration not stated)	0.63µM	0	0	0	0	0
Cc1ccc(S(=O)(=O)C(CNC(=O)COc2ccccc2)c2ccco2)cc1 (configuration not stated)	?	0	0	-	-	-
CCCc1c(C(=O)OCC)nnc2c(-c3ccccc3)c(C)nn12	?	?	0	-	-	0
CCN(CC)S(=O)(=O)c1ccc(NC(=O)c2ccccc2N(C)S(C)(=O)=O)cc1	0	0	0	0	0	0
Cc1ccc(NC(=O)CSCc2cnn(-c3ccccc3)c2-n2cccc2)c(Cl)c1	0	0	0	-	-	0
Cc1cccn2c(=O)c(C=NCc3ccco3)c(Nc3ccc(SC(F)F)cc3)nc12	0	9.2µM	0	0	?	?
COc1cccc(CNCCc2c[nH]c3ccccc23)c1OCc1ccccc1	0	?	0	0	10µM	?
COc1ccc(OC)c(NC(=O)c2c(C)oc3ncnc(N4CCOCC4)c23)c1	0	0	0	-	-	-
Cc1ccc(NC(=S)Nc2ccc(C(C)C)cc2)cc1S(=O)(=O)N1CCCCCC1	0	?	0	0	6.3µM	?
Cc1ccc(NC(=O)c2ccoc2)cc1-c1ccc(C(=O)NCC2CC2)cc1	-	3.1µM	-	-	-	-
COc1cc(OC)c(NC(=O)C2CCCN(c3ncnc4c3nc3n4CCCCC3)C2)cc1Cl (configuration not stated)	0	?	?	-	-	-
O=c1c2ccccc2oc2cc(C#CC3(O)CCCCC3)ccc12	-	-	11.2µM	0	?	-
CCCNC(=O)Cn1ncc2c3ccccc3n(CCC)c2c1=O	0	0	0	-	-	-
Cc1cc(Nc2ccc(Cl)cc2)nc(NCc2ccccc2)n1	0	?	32µM	0	?	?
N#Cc1ccc2c(c1)C[C@]1(CCCCN3C(=O)c4ccccc4C3=O)Oc3c(c(=O)oc4ccc(F)cc34)[C@@H]2O1	-	-	-	-	-	0
N#Cc1ccc(NC(=S)Nc2ccccc2)cc1	45µM	0	0	0	0	0
CC(C)(C)C(=O)OCOC(=O)[C@@H]1N2C(=O)[C@@H](N=CN3CCCCCC3)[C@H]2SC1(C)C	0	-	0	0[18.4 µM]	0.5µM	-
CC(CNC(=O)Cn1c(-c2cccs2)cc2cc(Cl)ccc21)c1ccccc1 (configuration not stated)	0	0	0	-	-	-
O=C(c1ccncc1)N(Cc1ccco1)Cc1cc2ccccc2[nH]c1=O	0	0	0	0	0	0
CCOc1ccc(CCNC(=O)c2cccc(S(=O)(=O)N3CCOCC3)c2)cc1OCC	0	0	0	0	?	0
CC1=C(c2ccc(Cl)cc2)S(=O)(=O)NC1=NCc1ccc(C)cc1	0	0	0	-	-	0
Cc1ccc(CNC(=O)c2ccc(CS(=O)Cc3ccccc3Cl)o2)cc1 (configuration not stated)	35µM	-	0	0	?	-
CN1CCN(c2ccccc2NC(=O)c2ccc([N+](=O)[O-])o2)CC1	0	0	0	0	?	?
Cc1ccc(OCC(=O)Nc2ccccc2OCc2cc(=O)n3ccccc3n2)cc1C	0	0	0	-	-	-
COc1cc(/C=C2\C(=O)NC(=O)N(c3ccccc3)C2=O)cc(OC)c1OC	?	0	?	0	0	?
Cc1ccc(N/N=C/c2ccc(N3CCOCC3)cc2)cc1C	25.1µM	0	0	0	0	0
